Screening results: PubChem BioAssay, National Center for Advancing Translational Sciences (NCATS)
Hits are enriched below; roughly 2.7% of the tested compounds scored in any of these assays.
LDHA inh = qHTS assay for inhibitors of human lactate dehydrogenase; purified LDHA, NADH/diaphorase-resazurin fluorescence; active compounds read low; activity change, % (values are at about 110 or 230 µM); actives 0.15% (n = 480,000); in the data active = activity change below about -30%; inconclusive = mostly about -25% to -30%;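 note: plate controls were DMSO wells for no effect and wells without enzyme for full effect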
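Human LDH5 (2 nM) was incubated with 0.06 mM NADH and 0.2 mM pyruvate for 5 min at room temperature in Tris pH 7.4. Remaining NADH was coupled through diaphorase/resazurin, and resorufin fluorescence was read at 0 and 20 min.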
ERG-DNA inh = qHTS for Small Molecule Inhibitors of the ERG Ets/DNA interaction; Transcriptional regulator ERG (Homo sapiens), P11308; fluorescence polarization, His-ERG Ets domain / labelled DNA; Potency, µM (series often up to 76.9 µM), without a hit: at the top dose FP activity, negative = inhibition, usual class: inhibitors; actives 0.028% (n = 370,000); active = well fitted inhibition curve with a large enough effect in the polarisation, with a control signal flat; inconclusive = small, poorly fitted or top-dose-only effect, or effect the other way, or a change in a side signal; inactive = no such curve, though single readings can be large or run the other way; the % refers to the polarisation;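 note: polarization taken with two DNA probes labelled with fluorescein and Texas red; potency is the fitted concentration of half-maximal effect; % of control where 0% means no effect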
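His-tagged ERG Ets domain (1 uM in the protein solution; 300mM KCl, 50mM Tris-HCl, 1mM EDTA, 1mM DTT, pH 7.5) received compound, then a probe mix of 5 nM fluorescein-DNA and 100nM Texas-615-DNA. Fluorescence polarization was read for both dyes.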
Nrf2 inh = Nrf2 qHTS screen for inhibitors; A549 ARE-Fluc reporter, luciferase luminescence, 18-24 h; Potency, µM (highest dose often 46 µM), for inactives: top-dose activity change, negative = inhibition, usual class: inhibitors; actives 2.1% (n = 360,000); AID 504444, 2011; note: potency is the fitted concentration of half-maximal effect; % is set by controls: 0 for no effect and ±100 for the full control effect; nearly all actives have a fitted effect of over 60% in size
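Concentration-response testing used A549 ARE_Fluc cells at 5000 cells/well. Following an 18-24 h compound incubation, viability was read by fluorescence (Ex 405/Em 525) and luciferase output by luminescence.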
Nrf2 ARE act = qHTS of Nrf2 Activators | AREc32 ARE-luciferase reporter (MCF7-derived line), luminescence, 24 h | Potency, µM (highest dose often 46.1 µM), for the others: top-dose activation, most hits filed as activators | actives 0.31% (n = 410,000) | AID 624171, 2012; note: potency is the fitted concentration of half-maximal effect; % of control where 0% means no effect; nearly all actives have a fitted effect of over 65% in size
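Steps: seed AREc32_Fluc cells (1000/well, 5% FBS OPTI-MEM); incubate overnight at 37 deg C; add 23 nL compound; incubate 24 hr; add Steady-Glo; hold 30 min RT; read luminescence.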
A549 viability = Nrf2 qHTS screen for inhibitors: counterscreen for cytotoxicity | A549 ARE-Fluc cells, CellTiter-Fluor viability, 18-24 h | Potency, µM (doses to about 46 µM), for the others: at the top dose activity change, negative = cytotoxicity, hits mostly inhibitors | actives 0.16% (n = 390,000); note: potency is the fitted concentration of half-maximal effect; % is set by controls: 0 for no effect and ±100 for the full control effect
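A549 ARE-Fluc cells in 5% FBS OPTI-MEM, 5000 cells/well, rested 2 h then exposed to compounds in concentration-response for 18-24 h at 37 °C. Viability by CellTiter-Fluor fluorescence (Ex 405/Em 525) after 30 min; luciferase luminescence (BugLite, 15 min, RT) read afterwards.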
12-LOX inh = Primary qHTS assay for inhibitors of human arachidonate 12S-lipoxygenase (ALOX12): Round 2; Polyunsaturated fatty acid lipoxygenase ALOX12 (Homo sapiens), P18054; actives 1.1% (n = 580,000); Potency, µM (doses to about 108 µM), for the others: at the top dose activity change, negative = inhibition, actives largely listed as inhibitors; purified 12hLO, xylenol orange hydroperoxide absorbance; note: potency is the fitted concentration of half-maximal effect; % is set by controls: 0 for no effect and ±100 for the full control effect
Target sequence (P18054 whole entry, looked up): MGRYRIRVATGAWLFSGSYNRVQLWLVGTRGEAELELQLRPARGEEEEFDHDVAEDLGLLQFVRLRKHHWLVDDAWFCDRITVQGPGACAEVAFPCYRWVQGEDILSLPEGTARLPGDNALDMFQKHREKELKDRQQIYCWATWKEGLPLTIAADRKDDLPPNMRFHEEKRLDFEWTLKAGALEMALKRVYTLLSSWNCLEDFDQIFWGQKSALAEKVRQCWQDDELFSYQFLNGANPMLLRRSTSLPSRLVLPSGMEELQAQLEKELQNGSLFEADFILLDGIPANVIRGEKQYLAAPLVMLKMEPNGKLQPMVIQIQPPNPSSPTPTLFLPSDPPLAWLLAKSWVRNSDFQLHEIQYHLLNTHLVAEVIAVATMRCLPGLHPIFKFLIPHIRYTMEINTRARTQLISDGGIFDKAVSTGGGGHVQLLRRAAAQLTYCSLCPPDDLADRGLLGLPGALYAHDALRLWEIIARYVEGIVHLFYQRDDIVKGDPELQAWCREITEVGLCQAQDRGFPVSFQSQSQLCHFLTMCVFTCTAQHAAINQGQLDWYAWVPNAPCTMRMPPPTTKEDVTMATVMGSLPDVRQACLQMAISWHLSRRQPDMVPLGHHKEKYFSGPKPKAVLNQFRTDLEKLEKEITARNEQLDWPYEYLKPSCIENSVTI
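Purified human 12hLO at 150 nM in 25 mM Hepes, 0.01% Triton X-100, pH 7.0, preincubated 15 min at room temperature with compound. Reaction started with 40 uM arachidonic acid, 30 min at room temperature. Hydroperoxide measured by Fe-xylenol orange, 573/405 nm absorbance ratio.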
An asterisk follows results filed as active; ? = inconclusive; . = no result given; [ ] = dose if it differs, or a comment. Unless noted, calls come from the whole dose curve; as a rule, active = well fitted curve in the direction sought with a large enough effect; inconclusive = small, poorly fitted or top-dose-only effect, or another doubt; inactive = no such curve, though single readings can be large; an effect the other way counts as inactive or inconclusive.

SMILES | LDHA inh | ERG-DNA inh | Nrf2 inh | Nrf2 ARE act | A549 viability | 12-LOX inh
CCOC(=O)c1c(NC(=O)C2=C(C)NC(=S)NC2c2ccccc2C(F)(F)F)sc(C)c1C (stereo not given) | 1 | 35µM* | ? | 1% | ? | 25µM*
COc1ccc(-c2nc(CN3CCN(c4ccccc4OC)CC3)c(C)o2)cc1 | 3 | 14% | 18µM* | 4% | ? | -7%
FC(F)(F)c1cccc(N/N=C/c2ccccc2Br)c1 | -4 | . | . | . | . | ?
CCn1c(C(=O)N2CCCC(C(=O)NCCCc3ccccc3)C2)cc2sccc21 (stereo not given) | -1 | . | 16µM* | 3% | ? | -26%
O=C1CC2(CCN(Cc3ccsc3)CC2)Oc2ccccc21 | . | . | . | . | . | 43%[176 µM]
O=C(C1CCC1)N1CCc2cc(S(=O)(=O)Nc3ccc4c(c3)OCCO4)ccc21 | -6 | -5% | ? | 0% | -14% | 0%
CCOC(=O)c1cc(-c2ccccc2)sc1NC(=O)c1ccc(OC)c(OC)c1 | -5 | -2% | 3% | 0% | 17% | 11µM*
CC1CN(S(=O)(=O)c2cccc(C(=O)Nc3ccc4c(c3)CCC4)c2)CC(C)O1 (stereo not given) | -2 | 7% | 23µM* | 3% | -16% | -23%
COC(=O)c1cc(=O)n(Cc2ccco2)c(=Nc2ccc(F)c(Cl)c2)s1 | 0 | -11% | 26µM* | -5% | ? | 22%
CC(=O)Nc1sc(N/N=C/c2ccccc2)nc1-c1ccc(C)cc1 | 2 | -8% | 12% | 5% | -4% | -17%
Fc1ccc(Nc2ncc(-c3cccnc3)c3c2OCC3)cc1 | . | . | . | . | . | 5%[176 µM]
CC(NC(=O)C1CCC1)c1ccc(Br)cc1 (stereo not given) | -2 | -2% | -4% | 2% | -4% | -18%
Cc1cc(C)n(Cc2ccc(C(=O)NCc3ccco3)o2)n1 | -6 | 3% | -8% | 1% | -17% | 102%
O=[N+]([O-])c1cccc(CN2CCN(Cc3ccco3)CC2)c1 | -43* | 3% | 6% | 0% | 0% | 0%
Cc1ccn2c(-c3csc(NCc4ccco4)n3)c(C)nc2c1 | 9 | -2% | 23µM* | 4% | -17% | 2%
Cc1cc2n(n1)SC(Nc1ccccc1)N2 (stereo not given) | -4 | 0% | 9% | 3% | -6% | 14µM*
CC1(C(=O)N2CCN(c3ccc([N+](=O)[O-])cc3)CC2)CC1(Cl)Cl (stereo not given) | -1 | -8% | 18µM* | 3% | -25% | ?
Cc1ccc(OCc2nnc(NC(=O)c3ccco3)s2)cc1 | -4 | 5% | 5% | 0% | -4% | 6%
Cn1c(=O)c2c(nc(CN3CCN(c4ccc(F)cc4)CC3)n2Cc2ccccc2)n(C)c1=O | 3 | . | . | . | . | 15%
COc1ccc2[nH]cc(CCNc3cc(-c4cccnc4)ncn3)c2c1 | . | . | . | . | . | 32µM*
COc1ccc2c(c1)c(C(C(=O)O)N1CCN(Cc3ccncc3)CC1)cn2CCC(=O)O (stereo not given) | 1 | . | . | . | . | ?
COc1ccc(NC(=O)N2CCN(Cc3nc(-c4cccc(C(F)(F)F)c4)no3)CC2)cc1 | -1 | . | . | . | . | 5%
COc1cc(C)cc2oc(=O)c(CC(=O)NCCc3ccc(S(N)(=O)=O)cc3)c(C)c12 | 6 | . | . | . | . | -10%
CCOc1cccc(C2C(C(=O)c3ccc(C)o3)=C(O)C(=O)N2c2nccs2)c1 (stereo not given) | 3 | 2% | -12% | 4% | ? | 0.63µM*
Oc1ccc(-c2nccc(-c3cccs3)n2)cc1 | -8 | -13% | ? | 10µM* | -6% | ?
SMILES | LDHA inh | ERG-DNA inh | Nrf2 inh | Nrf2 ARE act | A549 viability | 12-LOX inh
CC(=O)c1c(C)[nH]c(C(=O)OCC(=O)Nc2ccc(Cl)cc2[N+](=O)[O-])c1C | 1 | -3% | 21µM* | 11% | -11% | -1%
CC(CCc1ccccc1)NC(=O)c1cc2c(Cl)nc3ccccc3c2s1 (stereo not given) | 0 | . | . | . | . | ?
CC(=O)Nc1ncc2c(n1)CC(c1ccc(N(C)C)cc1)CC2=O (stereo not given) | 2 | . | . | . | . | 12%
Cc1ccccc1OCC(=O)Nc1ccc2c(c1)C(=O)c1ccccc1C2=O | -2 | -3% | 15µM* | 0% | ? | -26%
CCOC(=O)c1c(C)[nH]c(C)c1C(=O)Cn1nnc(-c2ccccc2C)n1 | -7 | 0% | 13µM* | 0% | -28% | 0%
Nc1nccnc1C(=O)NCc1ccc(F)cc1 | 3 | . | . | . | . | 39%
Brc1ccc2nc(-c3ccco3)c(Cc3ccccc3)n2c1 | -1 | . | . | ? | . | 14µM*
Cc1ccc(NC(=O)C(C#N)=C2CCCCCCC2)cc1 | -8 | . | . | . | . | ?
COc1ccc(NC(=O)COC(=O)c2cc(=O)c3ccccc3o2)cc1OC | 2 | 23% | 21% | 13µM* | 0% | -15%
O=C(Nc1ccccc1-c1nnc(SCc2ccc(Cl)cc2)o1)c1ccccc1 | -7 | -18% | 11% | 0% | ? | -9%
FC(F)(F)c1ccccc1N/N=C/c1ccccc1Br | 18 | . | . | . | . | ?
Cc1ccc(NC(=O)CCNc2cnc3cnccn23)cc1F | . | . | . | . | . | 50µM*
CCOc1cc(C(=O)Nc2ccc3nc(Nc4cccc(Cl)c4)cc(C)c3c2)cc(OCC)c1OCC | -7 | 1% | -5% | -1% | -18% | -34%
CC1=C(C(N)=O)C(c2cccs2)n2nc(-c3cccc(Cl)c3)nc2N1 (stereo not given) | 0 | 5% | 13µM* | 18% | 0% | -7%
CC#Cc1cc2c(cc1O)CCC1C2CCC2(C)C(O)CCC12 (stereo not given) | 21 | . | 8% | 5% | 0% | 45µM*
COc1cccc(C(=O)N2CCC3(CC2)NC(=O)N(c2cccc(F)c2)N3)c1 | . | . | . | . | . | 2µM*
O=c1[nH]c(O)c(/C=C2\C=Nc3ccc(Br)cc32)[nH]1 | -5 | 1% | 19% | 10µM* | -6% | ?
Cc1cccc(OCCCCn2c(C3CC(=O)N(c4ccc(C)cc4C)C3)nc3ccccc32)c1 (stereo not given) | -1 | 1% | ? | -3% | ? | 18µM*
C=CCNC(=S)N/N=C(\C)c1ccc(OC)cc1 | -3 | -16% | ? | 5% | 0% | 40µM*
O=C(Nc1ccccn1)c1cc(-c2ccncc2)nc2ccccc12 | 0 | . | . | . | . | 5%
Cc1c(NC(=S)NC(=O)c2ccc(-c3ccc(Cl)cc3)o2)cccc1C(=O)O | 3 | 2% | ? | 0% | -4% | 28µM*
